# Assay results as given in paper PMC11066047.
# Tests used:
# [1] = biological target: Large ribosomal subunit protein eL38 (UniProt P49167); assay: cross-link between two proteins; cross-linking mass spectrometry
# [2] = biological target: Large ribosomal subunit protein eL6A (UniProt Q02326); assay: as above
# [3] = biological target: Large ribosomal subunit protein eL8B (UniProt P29453); assay: as above
# Pescadillo homolog = Pescadillo homolog (UniProt P53261); assay: as above
# [4] = biological target: Proteasome-interacting protein CIC1 (UniProt P38779); assay: as above
# Sequence of Proteasome-interacting protein CIC1 (P38779 whole entry): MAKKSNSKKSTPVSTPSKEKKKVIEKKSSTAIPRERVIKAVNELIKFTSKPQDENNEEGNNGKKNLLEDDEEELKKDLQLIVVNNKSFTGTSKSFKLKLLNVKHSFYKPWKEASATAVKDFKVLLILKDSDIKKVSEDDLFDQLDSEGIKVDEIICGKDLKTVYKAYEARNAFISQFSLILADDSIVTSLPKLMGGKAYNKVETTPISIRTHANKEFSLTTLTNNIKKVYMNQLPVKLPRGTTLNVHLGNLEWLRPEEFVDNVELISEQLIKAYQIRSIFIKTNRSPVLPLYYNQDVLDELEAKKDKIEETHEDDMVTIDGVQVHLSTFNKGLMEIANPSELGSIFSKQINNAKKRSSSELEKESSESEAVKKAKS
# [5] = biological target: Large ribosomal subunit protein uL13B (UniProt P26785); assay: as above
# [6] = biological target: Large ribosomal subunit protein uL4A (UniProt P10664); assay: as above
# [7] = biological target: Large ribosomal subunit protein uL4B (UniProt P49626); assay: as above
# [8] = biological target: Mitochondrial import inner membrane translocase subunit TIM14 (UniProt Q07914); assay: as above
# [9] = biological target: NET1-associated nuclear protein 1 (UniProt Q02931); assay: cross-link between two proteins
# Sequence of NET1-associated nuclear protein 1 (Q02931 whole entry): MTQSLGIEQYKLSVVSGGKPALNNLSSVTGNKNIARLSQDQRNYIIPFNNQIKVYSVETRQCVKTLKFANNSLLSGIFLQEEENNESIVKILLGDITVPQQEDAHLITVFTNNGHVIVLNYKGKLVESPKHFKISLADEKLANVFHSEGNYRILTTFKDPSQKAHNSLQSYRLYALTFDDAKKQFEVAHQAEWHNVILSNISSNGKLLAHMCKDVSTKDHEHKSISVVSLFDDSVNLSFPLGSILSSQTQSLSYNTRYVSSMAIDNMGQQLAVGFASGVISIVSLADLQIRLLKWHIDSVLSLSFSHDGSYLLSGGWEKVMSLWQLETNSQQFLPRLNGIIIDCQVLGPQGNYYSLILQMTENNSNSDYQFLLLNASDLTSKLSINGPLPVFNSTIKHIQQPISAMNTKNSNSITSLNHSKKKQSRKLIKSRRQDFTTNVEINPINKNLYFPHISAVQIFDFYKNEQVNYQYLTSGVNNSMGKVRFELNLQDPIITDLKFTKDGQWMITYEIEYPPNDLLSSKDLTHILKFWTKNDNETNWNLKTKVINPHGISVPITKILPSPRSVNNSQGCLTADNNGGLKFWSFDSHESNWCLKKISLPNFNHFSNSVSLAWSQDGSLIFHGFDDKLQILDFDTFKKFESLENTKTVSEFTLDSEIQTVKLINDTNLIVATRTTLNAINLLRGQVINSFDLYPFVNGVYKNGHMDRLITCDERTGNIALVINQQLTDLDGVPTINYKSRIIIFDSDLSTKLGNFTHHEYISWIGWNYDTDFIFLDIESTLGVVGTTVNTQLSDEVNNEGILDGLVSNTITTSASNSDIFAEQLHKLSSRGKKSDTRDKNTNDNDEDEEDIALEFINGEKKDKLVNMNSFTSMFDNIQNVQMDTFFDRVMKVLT
# [10] = biological target: Nucleolar complex protein 14 (UniProt Q99207); assay: cross-link between two proteins
# [11] = biological target: Ribosomal RNA-processing protein 12 (UniProt Q12754); assay: cross-link between two proteins
# Nucleolar protein 56 = Nucleolar protein 56 (UniProt Q12460); assay: cross-link between two proteins
# Nucleolar protein 58 = Nucleolar protein 58 (UniProt Q12499); assay: cross-link between two proteins; cross-linking mass spectrometry
# Prohibitin-2 = Prohibitin-2 (UniProt P50085); assay: as above
# [12] = biological target: Proteasome subunit alpha type-2 (UniProt P23639); assay: as above
# [13] = biological target: Proteasome subunit beta type-3 (UniProt P25451); assay: as above
# Sequence of Proteasome subunit beta type-3 (P25451 whole entry): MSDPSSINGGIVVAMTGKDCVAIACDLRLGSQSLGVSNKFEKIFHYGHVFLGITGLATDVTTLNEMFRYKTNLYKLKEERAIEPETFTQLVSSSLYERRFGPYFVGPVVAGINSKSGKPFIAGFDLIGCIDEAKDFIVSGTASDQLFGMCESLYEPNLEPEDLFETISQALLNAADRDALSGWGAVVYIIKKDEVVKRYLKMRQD
# [14] = biological target: Proteasome subunit alpha type-3 (UniProt P23638); assay: as above
# [15] = biological target: Proteasome subunit alpha type-6 (UniProt P40302); assay: as above
# [16] = biological target: Protein transport protein SBH2 (UniProt P52871); assay: as above
# [17] = biological target: Ribosome biogenesis protein BMS1 (UniProt Q08965); assay: cross-link between two proteins
# [18] = biological target: Ribosome biogenesis protein MAK21 (UniProt Q12176); assay: cross-link between two proteins; cross-linking mass spectrometry
# Sequence of Ribosome biogenesis protein MAK21 (Q12176 whole entry): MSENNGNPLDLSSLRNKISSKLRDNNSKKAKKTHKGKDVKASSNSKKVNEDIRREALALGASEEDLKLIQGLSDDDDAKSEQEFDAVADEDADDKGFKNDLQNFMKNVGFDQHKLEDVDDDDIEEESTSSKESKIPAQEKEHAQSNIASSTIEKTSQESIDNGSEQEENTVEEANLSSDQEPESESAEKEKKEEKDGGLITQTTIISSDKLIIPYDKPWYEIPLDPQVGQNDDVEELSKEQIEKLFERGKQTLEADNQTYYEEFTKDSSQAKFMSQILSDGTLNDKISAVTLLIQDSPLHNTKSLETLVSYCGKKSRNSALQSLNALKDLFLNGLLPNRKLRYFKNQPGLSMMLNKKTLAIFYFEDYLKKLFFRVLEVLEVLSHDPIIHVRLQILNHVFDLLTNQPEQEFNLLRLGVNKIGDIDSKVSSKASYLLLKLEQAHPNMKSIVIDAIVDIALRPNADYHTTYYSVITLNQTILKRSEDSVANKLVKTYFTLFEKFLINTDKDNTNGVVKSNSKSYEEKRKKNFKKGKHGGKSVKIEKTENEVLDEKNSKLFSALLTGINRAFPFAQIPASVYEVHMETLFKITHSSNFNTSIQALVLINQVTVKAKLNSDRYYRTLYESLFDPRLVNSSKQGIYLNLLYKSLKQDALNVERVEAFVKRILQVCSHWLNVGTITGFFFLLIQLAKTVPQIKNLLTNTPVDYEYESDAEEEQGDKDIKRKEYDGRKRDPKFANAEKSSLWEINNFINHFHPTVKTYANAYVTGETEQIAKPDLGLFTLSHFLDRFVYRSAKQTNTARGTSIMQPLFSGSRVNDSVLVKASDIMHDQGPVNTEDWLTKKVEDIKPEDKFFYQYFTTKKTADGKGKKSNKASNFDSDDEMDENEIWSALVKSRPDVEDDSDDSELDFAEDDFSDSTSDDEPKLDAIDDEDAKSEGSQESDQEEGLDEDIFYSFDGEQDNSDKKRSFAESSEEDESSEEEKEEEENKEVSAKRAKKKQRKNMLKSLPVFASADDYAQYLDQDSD
# [19] = biological target: Ribosome biogenesis protein YTM1 (UniProt Q12024); assay: as above
# Sequence of Ribosome biogenesis protein YTM1 (Q12024 whole entry): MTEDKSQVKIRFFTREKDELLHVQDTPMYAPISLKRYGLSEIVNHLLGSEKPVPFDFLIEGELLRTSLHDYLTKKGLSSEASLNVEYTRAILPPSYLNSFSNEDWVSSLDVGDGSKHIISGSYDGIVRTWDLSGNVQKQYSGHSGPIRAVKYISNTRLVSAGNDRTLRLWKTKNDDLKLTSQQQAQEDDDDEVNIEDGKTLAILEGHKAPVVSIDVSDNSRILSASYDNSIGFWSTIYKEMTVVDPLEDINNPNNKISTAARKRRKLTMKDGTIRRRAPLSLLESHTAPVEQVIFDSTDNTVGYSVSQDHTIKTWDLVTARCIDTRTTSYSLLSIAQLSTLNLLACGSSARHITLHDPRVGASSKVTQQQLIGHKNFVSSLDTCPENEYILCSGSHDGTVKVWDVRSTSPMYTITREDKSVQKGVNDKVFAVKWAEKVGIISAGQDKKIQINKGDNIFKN
# RuvB-like protein 2 = RuvB-like protein 2 (UniProt Q12464); assay: as above
# [20] = biological target: Small ribosomal subunit protein RACK1 (UniProt P38011); assay: as above
# [21] = biological target: Small ribosomal subunit protein uS10 (UniProt P38701); assay: as above
# [22] = biological target: Small ribosomal subunit protein uS5 (UniProt P25443); assay: as above
# [23] = biological target: Small ribosomal subunit protein eS12 (UniProt P48589); assay: as above
# [24] = biological target: Small ribosomal subunit protein eS25A (UniProt Q3E792); assay: as above
# [25] = biological target: Small ribosomal subunit protein eS28A (UniProt Q3E7X9); assay: cross-link between two proteins
# Sequence of Small ribosomal subunit protein eS28A (Q3E7X9 whole entry): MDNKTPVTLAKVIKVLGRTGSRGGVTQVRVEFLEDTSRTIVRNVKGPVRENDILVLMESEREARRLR
# [26] = biological target: Small ribosomal subunit protein uS11B (UniProt P39516); assay: cross-link between two proteins; cross-linking mass spectrometry
# [27] = biological target: Small ribosomal subunit protein uS7 (UniProt P26783); assay: as above
# [28] = biological target: Succinate--CoA ligase [ADP-forming] subunit alpha, mitochondrial (UniProt P53598); assay: as above
# [29] = biological target: U3 small nucleolar RNA-associated protein 12 (UniProt Q12220); assay: as above
# Sequence of U3 small nucleolar RNA-associated protein 12 (Q12220 whole entry): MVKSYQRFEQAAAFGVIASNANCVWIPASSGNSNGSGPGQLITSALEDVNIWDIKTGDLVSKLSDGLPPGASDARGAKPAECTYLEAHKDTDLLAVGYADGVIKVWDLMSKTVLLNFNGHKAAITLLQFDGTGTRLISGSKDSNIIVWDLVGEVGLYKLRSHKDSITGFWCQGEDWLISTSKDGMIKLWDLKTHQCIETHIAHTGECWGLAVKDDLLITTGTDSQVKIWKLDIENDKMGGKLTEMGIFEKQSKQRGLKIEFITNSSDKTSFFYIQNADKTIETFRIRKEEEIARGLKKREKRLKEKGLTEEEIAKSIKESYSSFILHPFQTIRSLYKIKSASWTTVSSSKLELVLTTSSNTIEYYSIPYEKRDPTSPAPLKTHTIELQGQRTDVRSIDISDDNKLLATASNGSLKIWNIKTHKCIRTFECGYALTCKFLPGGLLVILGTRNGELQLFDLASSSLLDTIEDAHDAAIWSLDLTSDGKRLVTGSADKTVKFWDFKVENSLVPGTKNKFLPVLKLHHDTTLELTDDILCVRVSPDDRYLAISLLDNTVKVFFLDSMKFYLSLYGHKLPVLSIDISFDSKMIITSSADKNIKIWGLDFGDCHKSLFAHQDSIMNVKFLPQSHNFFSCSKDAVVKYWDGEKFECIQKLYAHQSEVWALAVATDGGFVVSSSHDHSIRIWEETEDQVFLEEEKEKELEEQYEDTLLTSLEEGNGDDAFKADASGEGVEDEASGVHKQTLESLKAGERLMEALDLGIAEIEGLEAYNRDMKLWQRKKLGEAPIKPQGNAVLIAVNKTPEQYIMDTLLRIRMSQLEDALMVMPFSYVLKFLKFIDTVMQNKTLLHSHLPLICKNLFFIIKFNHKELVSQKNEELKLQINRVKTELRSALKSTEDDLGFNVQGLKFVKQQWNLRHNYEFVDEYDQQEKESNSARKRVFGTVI
# [30] = biological target: U3 small nucleolar RNA-associated protein 15 (UniProt Q04305); assay: as above
# [31] = biological target: U3 small nucleolar RNA-associated protein 16 (UniProt Q08492); assay: cross-link between two proteins
# [32] = biological target: U3 small nucleolar RNA-associated protein 21 (UniProt Q06078); assay: cross-link between two proteins
# [33] = biological target: U3 small nucleolar RNA-associated protein 22 (UniProt P53254); assay: cross-link between two proteins
# [34] = biological target: U3 small nucleolar RNA-associated protein MPP10 (UniProt P47083); assay: cross-link between two proteins
# [35] = biological target: Ubiquitin-like protein MDY2 (UniProt Q12285); assay: cross-link between two proteins; cross-linking mass spectrometry
# [36] = biological target: rRNA-processing protein FCF2 (UniProt Q12035); assay: cross-link between two proteins
# Sequence of Large ribosomal subunit protein eL8B (P29453 whole entry): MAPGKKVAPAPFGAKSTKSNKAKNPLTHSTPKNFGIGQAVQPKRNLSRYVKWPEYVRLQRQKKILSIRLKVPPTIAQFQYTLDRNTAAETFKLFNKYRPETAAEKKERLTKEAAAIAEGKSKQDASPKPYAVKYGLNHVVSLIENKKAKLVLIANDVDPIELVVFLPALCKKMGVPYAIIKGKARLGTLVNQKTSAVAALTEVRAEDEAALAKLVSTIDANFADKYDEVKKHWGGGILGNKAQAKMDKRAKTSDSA
# Sequence of Pescadillo homolog (P53261 whole entry): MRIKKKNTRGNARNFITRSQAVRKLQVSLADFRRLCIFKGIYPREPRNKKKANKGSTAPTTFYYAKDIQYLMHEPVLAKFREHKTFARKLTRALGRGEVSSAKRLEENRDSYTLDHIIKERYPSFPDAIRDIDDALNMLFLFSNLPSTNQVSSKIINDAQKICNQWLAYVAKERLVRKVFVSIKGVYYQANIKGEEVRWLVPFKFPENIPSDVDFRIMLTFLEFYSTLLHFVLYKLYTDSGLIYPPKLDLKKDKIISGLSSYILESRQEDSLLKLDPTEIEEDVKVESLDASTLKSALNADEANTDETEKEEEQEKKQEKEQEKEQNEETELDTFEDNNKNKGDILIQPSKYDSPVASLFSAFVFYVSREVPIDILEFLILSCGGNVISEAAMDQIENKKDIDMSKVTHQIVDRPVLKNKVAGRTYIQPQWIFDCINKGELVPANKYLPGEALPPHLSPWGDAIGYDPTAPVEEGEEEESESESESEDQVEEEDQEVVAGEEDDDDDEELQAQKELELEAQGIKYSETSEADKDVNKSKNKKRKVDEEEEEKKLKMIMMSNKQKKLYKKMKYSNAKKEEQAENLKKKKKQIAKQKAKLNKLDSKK
# Sequence of Small ribosomal subunit protein eS28B, P0C0X0 (P0C0X0 whole entry): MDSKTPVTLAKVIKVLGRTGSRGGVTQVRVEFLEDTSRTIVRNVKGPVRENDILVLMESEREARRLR
substance,measurement,setting,value
"Large ribosomal subunit protein eL22A, P05749",listed as a hit,[1],yes
"Large ribosomal subunit protein eL32, P38061",listed as a hit,[2],yes
"Large ribosomal subunit protein eL8A, P17076",listed as a hit,[3],yes
same,listed as a hit,Pescadillo homolog,yes
same,listed as a hit,[4],yes
"Large ribosomal subunit protein eL27A, P0C2H6",listed as a hit,[3],yes
"Large ribosomal subunit protein uL3, P14126",listed as a hit,[5],yes
"Large ribosomal subunit protein uL30A, P05737",listed as a hit,[6],yes
same,listed as a hit,[7],yes
"Mitochondrial import inner membrane translocase subunit TIM16, P42949",listed as a hit,[8],yes
"U3 small nucleolar RNA-associated protein 8, P53276",listed as a hit,[9],yes
"U3 small nucleolar RNA-associated protein 10, P42945",listed as a hit,[9],yes
"Essential nuclear protein 1, P38333",listed as a hit,[10],yes
same,listed as a hit,[11],yes
"rRNA 2'-O-methyltransferase fibrillarin, P15646",listed as a hit,Nucleolar protein 56,yes
same,listed as a hit,Nucleolar protein 58,yes
"Large ribosomal subunit protein eL8B, P29453",listed as a hit,Pescadillo homolog,yes
same,listed as a hit,[4],yes
"Prohibitin-1, P40961",listed as a hit,Prohibitin-2,yes
"Proteasome subunit alpha type-1, P21243",listed as a hit,[12],yes
"Proteasome subunit alpha type-3, P23638",listed as a hit,[12],yes
same,listed as a hit,[13],yes
"Proteasome subunit beta type-4, P22141",listed as a hit,[14],yes
same,listed as a hit,[13],yes
"Probable proteasome subunit alpha type-7, P21242",listed as a hit,[15],yes
"Sec sixty-one protein homolog, P38353",listed as a hit,[16],yes
"rRNA processing protein RCL1, Q08096",listed as a hit,[17],yes
"Nucleolar complex protein 2, P39744",listed as a hit,[18],yes
"rRNA biogenesis protein RRP5, Q05022",listed as a hit,[18],yes
"Ribosome biogenesis protein ERB1, Q04660",listed as a hit,[19],yes
"Pescadillo homolog, P53261",listed as a hit,[19],yes
"RuvB-like protein 1, Q03940",listed as a hit,RuvB-like protein 2,yes
"Small ribosomal subunit protein uS3, P05750",listed as a hit,[20],yes
same,listed as a hit,[21],yes
same,listed as a hit,[22],yes
"Ubiquitin-ribosomal protein eS31 fusion protein, P05759",listed as a hit,[23],yes
"Small ribosomal subunit protein uS7, P26783",listed as a hit,[24],yes
same,listed as a hit,[25],yes
"Small ribosomal subunit protein eS26A, P39938",listed as a hit,[25],yes
"Small ribosomal subunit protein eS1B, P23248",listed as a hit,[26],yes
"Small ribosomal subunit protein eS21A, P0C0V8",listed as a hit,[22],yes
"Small ribosomal subunit protein eS28B, P0C0X0",listed as a hit,[27],yes
"Succinate--CoA ligase [ADP-forming] subunit beta, mitochondrial, P53312",listed as a hit,[28],yes
"U3 small nucleolar RNA-associated protein 13, Q05946",listed as a hit,[29],yes
"U3 small nucleolar RNA-associated protein 21, Q06078",listed as a hit,[29],yes
"NET1-associated nuclear protein 1, Q02931",listed as a hit,[30],yes
"U3 small nucleolar RNA-associated protein 5, Q04177",listed as a hit,[30],yes
"Nucleolar complex protein 4, Q06512",listed as a hit,[31],yes
"Periodic tryptophan protein 2, P25635",listed as a hit,[32],yes
"Ribosomal RNA-processing protein 7, P25368",listed as a hit,[33],yes
"U3 small nucleolar ribonucleoprotein protein IMP3, P32899",listed as a hit,[34],yes
"Golgi to ER traffic protein 4, Q12125",listed as a hit,[35],yes
"U3 small nucleolar RNA-associated protein 6, Q02354",listed as a hit,[36],yes
